# Results published in paper PMC7862700, “An all-to-all approach to the identification of sequence-specific readers for epigenetic DNA modifications on cytosine”.
# Key:
# Assay in all cases: DAPPL (digital affinity profiling via proximity ligation, sequencing); 10 mM Tris-HCl pH 7.5, 50 mM NaCl, 1 mM DTT, 4% glycerol, room temperature, 30 min; GST-TFs on glutathione beads, 16-mer random dsDNA library, 0.1% formaldehyde crosslink after washing; high values mean tight binding
# FEV = target: T1, FEV (Homo sapiens, UniProt Q99581 1-238); conditions: protein: recombinant; tags: N-terminal GST; dsDNA, one strand shown
# T1 sequence: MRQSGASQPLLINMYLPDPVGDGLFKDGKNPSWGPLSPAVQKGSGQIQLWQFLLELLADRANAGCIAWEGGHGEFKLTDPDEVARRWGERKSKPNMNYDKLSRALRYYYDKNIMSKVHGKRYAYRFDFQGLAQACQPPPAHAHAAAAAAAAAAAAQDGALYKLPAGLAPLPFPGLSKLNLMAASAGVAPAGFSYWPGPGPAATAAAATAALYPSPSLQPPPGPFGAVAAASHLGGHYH
# In short: (§1)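 Each value of binding signal is a hexamer's read frequency for a factor divided by the same hexamer's frequency in the tag-only sample. Barcoded, bead-captured GST fusions of human transcription factors made in yeast were pooled with that sample and incubated with 200 nmole of a random double-stranded 16-mer DNA library in Tris/NaCl/DTT/glycerol buffer at room temperature for 30 min. Washing, 0.1% formaldehyde crosslinking, proximity ligation, PCR and Illumina NextSeq500 sequencing followed.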
# ETV5 = ETV5 (Homo sapiens, UniProt P41161 1-510); conditions: protein: recombinant; tags: N-terminal GST; dsDNA, one strand shown
# In short: as §1
# HSF1 = HSF1 (Homo sapiens, UniProt Q00613 1-529); conditions: protein: recombinant; tags: N-terminal GST; chain copies: 3; dsDNA, one strand shown
# In short: as §1
# SPIC = target: T2, SPIC (Homo sapiens, UniProt Q8N5J4 1-248); conditions: protein: recombinant; tags: N-terminal GST; dsDNA, one strand shown
# T2 sequence: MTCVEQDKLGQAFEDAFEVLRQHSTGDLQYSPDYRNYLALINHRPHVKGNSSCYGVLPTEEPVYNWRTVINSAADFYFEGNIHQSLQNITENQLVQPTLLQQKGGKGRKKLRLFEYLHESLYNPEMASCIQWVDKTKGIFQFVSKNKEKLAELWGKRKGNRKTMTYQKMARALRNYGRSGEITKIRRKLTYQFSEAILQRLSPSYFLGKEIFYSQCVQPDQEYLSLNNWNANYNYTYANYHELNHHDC
# In short: as §1
# ELF4 = ELF4 (Homo sapiens, UniProt Q99607 1-663); conditions: protein: recombinant; tags: N-terminal GST; dsDNA, one strand shown
# In short: as §1
# ELK4 = target: T3, ELK4 (Homo sapiens, UniProt P28324-2 1-405); conditions: protein: recombinant; tags: N-terminal GST; dsDNA, one strand shown
# T3 sequence: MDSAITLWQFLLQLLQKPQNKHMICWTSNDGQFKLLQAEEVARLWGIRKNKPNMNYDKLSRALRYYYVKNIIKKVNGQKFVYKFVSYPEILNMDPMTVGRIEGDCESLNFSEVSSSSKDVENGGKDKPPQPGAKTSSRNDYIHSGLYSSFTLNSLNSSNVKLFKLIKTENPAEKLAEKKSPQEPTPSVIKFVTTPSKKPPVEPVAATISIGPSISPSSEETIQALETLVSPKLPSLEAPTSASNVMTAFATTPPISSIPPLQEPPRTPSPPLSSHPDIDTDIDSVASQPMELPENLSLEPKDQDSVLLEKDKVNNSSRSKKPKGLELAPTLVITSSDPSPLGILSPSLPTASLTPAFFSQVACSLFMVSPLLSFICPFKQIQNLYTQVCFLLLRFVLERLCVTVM
# In short: as §1
# ETV2 = target: T4, ETV2 (Homo sapiens, UniProt O00321 1-342); conditions: protein: recombinant; tags: N-terminal GST; dsDNA, one strand shown
# T4 sequence: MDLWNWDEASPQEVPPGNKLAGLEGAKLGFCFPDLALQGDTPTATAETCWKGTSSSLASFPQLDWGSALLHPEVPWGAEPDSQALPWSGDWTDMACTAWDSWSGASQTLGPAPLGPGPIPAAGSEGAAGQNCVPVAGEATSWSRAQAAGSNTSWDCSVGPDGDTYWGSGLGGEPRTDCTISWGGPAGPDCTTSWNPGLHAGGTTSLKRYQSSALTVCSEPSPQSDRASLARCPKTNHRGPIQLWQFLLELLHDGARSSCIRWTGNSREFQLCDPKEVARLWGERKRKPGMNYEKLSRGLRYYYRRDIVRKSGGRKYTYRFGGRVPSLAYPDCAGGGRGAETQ
# In short: as §1
# ELF3 = target: T5, ELF3 (Homo sapiens, UniProt P78545 1-371); conditions: protein: recombinant; tags: N-terminal GST; dsDNA, one strand shown
# T5 sequence: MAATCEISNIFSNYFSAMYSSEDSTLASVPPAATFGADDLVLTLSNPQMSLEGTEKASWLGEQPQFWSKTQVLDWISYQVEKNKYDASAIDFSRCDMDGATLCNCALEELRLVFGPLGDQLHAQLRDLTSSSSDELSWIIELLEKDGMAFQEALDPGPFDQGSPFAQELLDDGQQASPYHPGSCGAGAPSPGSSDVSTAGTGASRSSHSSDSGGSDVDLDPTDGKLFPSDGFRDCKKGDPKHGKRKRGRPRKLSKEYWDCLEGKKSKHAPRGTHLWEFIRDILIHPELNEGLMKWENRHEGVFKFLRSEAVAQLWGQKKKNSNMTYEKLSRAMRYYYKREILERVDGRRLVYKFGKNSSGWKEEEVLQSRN
# In short: as §1
# CRX = CRX (Homo sapiens, UniProt O43186 1-299); conditions: protein: recombinant; tags: N-terminal GST; dsDNA, one strand shown
# In short: as §1
# ETV1 = ETV1 (Homo sapiens, UniProt P50549 1-477); conditions: protein: recombinant; tags: N-terminal GST; dsDNA, one strand shown
# In short: as §1
# ERF = target: T6, ERF (Homo sapiens, UniProt P50548 1-548); conditions: protein: recombinant; tags: N-terminal GST; dsDNA, one strand shown
# T6 sequence: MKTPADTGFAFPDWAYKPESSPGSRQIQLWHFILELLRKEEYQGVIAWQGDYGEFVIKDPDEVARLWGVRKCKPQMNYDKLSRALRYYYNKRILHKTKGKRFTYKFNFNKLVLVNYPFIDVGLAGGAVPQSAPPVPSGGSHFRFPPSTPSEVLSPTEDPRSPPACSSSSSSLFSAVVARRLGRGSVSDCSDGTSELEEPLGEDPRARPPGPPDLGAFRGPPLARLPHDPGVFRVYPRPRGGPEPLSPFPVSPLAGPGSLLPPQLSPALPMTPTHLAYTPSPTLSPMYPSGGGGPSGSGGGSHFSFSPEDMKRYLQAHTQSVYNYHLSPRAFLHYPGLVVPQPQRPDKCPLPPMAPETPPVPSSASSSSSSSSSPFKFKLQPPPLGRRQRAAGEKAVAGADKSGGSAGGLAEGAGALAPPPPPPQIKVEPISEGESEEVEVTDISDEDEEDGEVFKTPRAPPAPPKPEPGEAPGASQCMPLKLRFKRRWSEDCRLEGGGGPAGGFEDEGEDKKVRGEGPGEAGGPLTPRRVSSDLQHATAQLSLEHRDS
# In short: as §1
# ETV3L = target: T7, ETV3L (Homo sapiens, UniProt Q6ZN32 1-361); conditions: protein: recombinant; tags: N-terminal GST; dsDNA, one strand shown
# T7 sequence: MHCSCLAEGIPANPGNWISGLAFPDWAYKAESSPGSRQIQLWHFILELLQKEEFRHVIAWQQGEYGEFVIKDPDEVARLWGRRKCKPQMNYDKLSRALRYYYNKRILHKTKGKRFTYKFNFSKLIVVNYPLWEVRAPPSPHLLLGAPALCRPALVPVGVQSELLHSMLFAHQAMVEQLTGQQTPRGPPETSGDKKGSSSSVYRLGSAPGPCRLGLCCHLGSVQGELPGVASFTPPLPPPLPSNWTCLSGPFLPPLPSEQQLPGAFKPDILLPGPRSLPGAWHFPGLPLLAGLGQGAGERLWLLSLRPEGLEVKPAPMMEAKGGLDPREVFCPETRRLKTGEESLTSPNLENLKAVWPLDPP
# In short: as §1
# ETS2 = target: T8, ETS2 (Homo sapiens, UniProt P15036 1-469); conditions: protein: recombinant; tags: N-terminal GST; dsDNA, one strand shown
# T8 sequence: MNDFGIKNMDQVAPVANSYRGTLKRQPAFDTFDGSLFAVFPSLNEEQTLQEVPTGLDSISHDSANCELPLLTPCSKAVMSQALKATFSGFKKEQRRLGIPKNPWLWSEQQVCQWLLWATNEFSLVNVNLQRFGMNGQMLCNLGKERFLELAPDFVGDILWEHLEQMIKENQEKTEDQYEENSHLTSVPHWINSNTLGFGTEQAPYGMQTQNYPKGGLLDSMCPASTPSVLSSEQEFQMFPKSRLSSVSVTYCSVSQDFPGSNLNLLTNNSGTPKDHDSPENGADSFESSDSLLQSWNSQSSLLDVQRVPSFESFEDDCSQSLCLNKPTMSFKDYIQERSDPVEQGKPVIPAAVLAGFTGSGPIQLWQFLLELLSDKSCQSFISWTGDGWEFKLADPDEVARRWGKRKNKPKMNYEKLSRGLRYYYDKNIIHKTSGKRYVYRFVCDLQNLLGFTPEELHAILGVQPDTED
# In short: as §1
# SPDEF = target: T9, SPDEF (Homo sapiens, UniProt O95238 1-335); conditions: protein: recombinant; tags: N-terminal GST; dsDNA, one strand shown
# T9 sequence: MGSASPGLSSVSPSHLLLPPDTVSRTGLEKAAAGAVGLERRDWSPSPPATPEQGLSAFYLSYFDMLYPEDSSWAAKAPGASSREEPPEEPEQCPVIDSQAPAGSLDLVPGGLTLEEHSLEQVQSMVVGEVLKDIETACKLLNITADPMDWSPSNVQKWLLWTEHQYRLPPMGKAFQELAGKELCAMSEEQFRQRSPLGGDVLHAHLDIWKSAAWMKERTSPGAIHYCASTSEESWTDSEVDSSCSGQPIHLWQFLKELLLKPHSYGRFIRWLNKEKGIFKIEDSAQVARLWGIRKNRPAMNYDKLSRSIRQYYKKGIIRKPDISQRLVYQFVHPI
# In short: as §1
# ETV7 = target: T10, ETV7 (Homo sapiens, UniProt Q9Y603 1-341); conditions: protein: recombinant; tags: N-terminal GST; dsDNA, one strand shown
# T10 sequence: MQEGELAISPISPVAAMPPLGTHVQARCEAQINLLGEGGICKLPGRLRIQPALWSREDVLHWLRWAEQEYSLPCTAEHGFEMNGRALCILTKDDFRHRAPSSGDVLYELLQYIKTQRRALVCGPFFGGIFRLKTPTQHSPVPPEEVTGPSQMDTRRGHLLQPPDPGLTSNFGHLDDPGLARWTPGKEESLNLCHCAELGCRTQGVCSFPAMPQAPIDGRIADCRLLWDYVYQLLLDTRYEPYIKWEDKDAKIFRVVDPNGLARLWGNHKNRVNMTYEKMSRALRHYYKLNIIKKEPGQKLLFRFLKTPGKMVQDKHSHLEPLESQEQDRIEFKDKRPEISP
# In short: as §1
# ELF5 = target: T11, ELF5 (Homo sapiens, UniProt Q9UKW6-2 1-255); conditions: protein: recombinant; tags: N-terminal GST; dsDNA, one strand shown
# T11 sequence: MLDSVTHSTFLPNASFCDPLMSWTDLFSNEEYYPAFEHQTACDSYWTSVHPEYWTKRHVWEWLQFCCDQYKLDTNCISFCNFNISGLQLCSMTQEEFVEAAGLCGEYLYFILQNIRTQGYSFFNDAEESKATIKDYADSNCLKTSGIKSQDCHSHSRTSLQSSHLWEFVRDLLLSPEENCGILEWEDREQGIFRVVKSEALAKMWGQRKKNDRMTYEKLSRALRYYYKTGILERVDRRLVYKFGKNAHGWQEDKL
# In short: as §1
# ETV3 = target: T12, ETV3 (Homo sapiens, UniProt P41162-2 1-143); conditions: protein: recombinant; tags: N-terminal GST; dsDNA, one strand shown
# T12 sequence: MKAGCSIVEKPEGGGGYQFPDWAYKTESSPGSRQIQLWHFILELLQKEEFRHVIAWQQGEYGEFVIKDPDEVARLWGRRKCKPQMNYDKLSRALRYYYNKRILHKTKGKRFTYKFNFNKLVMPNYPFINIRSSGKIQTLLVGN
# In short: as §1
# ETV6 = ETV6 (Homo sapiens, UniProt P41212 1-452); conditions: protein: recombinant; tags: N-terminal GST; dsDNA, one strand shown
# In short: as §1
# Sequence of ETV6 (P41212 whole entry): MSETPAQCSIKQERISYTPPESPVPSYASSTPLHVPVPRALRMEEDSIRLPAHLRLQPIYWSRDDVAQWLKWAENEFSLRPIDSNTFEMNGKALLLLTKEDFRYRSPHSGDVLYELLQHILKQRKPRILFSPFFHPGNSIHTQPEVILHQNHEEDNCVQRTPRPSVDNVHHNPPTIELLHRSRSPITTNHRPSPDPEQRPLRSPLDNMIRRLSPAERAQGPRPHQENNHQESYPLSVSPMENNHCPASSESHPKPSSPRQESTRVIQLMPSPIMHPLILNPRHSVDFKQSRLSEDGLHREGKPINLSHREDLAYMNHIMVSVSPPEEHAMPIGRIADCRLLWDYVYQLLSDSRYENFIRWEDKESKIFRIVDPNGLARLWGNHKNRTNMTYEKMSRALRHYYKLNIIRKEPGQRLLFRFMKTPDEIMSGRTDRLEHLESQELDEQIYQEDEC
# Sequence of CRX (O43186 whole entry): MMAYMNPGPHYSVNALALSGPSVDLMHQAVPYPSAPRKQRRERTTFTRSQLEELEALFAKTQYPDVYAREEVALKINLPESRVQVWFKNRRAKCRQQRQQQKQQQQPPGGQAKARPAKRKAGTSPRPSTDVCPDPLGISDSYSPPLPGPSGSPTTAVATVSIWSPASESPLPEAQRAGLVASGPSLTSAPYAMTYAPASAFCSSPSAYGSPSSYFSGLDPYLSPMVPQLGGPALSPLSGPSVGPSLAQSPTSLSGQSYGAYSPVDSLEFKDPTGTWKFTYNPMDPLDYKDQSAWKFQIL
# Sequence of ETV1 (P50549 whole entry): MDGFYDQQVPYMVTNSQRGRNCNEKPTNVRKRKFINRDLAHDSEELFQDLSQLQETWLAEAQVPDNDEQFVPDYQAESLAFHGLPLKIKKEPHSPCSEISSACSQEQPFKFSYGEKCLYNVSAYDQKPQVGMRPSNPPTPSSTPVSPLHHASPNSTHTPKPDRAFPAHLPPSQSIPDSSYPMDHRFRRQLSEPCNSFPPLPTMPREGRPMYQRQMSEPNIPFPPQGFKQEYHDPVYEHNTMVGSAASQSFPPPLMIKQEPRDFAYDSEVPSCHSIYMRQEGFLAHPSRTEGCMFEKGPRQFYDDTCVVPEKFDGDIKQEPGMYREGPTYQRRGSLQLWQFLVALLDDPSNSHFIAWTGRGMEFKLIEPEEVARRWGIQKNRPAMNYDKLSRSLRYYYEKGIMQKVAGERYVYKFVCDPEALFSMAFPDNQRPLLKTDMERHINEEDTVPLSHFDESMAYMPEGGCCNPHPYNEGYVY
# Sequence of ETV5 (P41161 whole entry): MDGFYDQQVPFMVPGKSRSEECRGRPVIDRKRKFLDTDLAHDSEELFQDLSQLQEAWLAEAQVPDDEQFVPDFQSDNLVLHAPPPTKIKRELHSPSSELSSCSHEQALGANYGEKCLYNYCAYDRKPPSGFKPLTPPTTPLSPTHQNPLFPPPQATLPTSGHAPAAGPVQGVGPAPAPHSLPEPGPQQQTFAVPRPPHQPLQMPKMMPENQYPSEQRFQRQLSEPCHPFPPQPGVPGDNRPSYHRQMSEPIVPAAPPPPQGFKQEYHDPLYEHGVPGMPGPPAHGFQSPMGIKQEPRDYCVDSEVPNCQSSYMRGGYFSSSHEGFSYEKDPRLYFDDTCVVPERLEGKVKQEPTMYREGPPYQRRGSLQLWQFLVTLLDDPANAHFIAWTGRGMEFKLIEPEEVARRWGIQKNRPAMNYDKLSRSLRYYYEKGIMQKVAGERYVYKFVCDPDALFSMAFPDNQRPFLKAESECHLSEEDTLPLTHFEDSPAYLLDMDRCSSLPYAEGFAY
# Sequence of ELF4 (Q99607 whole entry): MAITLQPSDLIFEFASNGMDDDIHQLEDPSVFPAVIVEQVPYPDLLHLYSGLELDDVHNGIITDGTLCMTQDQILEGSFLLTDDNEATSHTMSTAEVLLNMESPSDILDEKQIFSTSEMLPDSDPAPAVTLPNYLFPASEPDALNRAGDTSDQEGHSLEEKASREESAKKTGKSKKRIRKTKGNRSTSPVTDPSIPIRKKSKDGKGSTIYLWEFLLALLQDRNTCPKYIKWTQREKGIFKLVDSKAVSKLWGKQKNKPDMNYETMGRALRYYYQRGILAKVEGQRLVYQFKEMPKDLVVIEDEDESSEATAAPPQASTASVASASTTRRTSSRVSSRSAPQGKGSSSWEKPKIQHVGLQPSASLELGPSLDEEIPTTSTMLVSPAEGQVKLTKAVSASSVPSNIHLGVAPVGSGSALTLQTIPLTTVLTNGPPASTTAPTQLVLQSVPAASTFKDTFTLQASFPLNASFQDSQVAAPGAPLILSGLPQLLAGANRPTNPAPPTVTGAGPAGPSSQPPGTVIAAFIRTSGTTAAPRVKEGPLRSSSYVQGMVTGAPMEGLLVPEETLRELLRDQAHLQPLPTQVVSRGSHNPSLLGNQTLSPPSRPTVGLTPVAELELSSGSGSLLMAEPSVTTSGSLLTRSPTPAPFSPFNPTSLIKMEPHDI
# Sequence of HSF1 (Q00613 whole entry): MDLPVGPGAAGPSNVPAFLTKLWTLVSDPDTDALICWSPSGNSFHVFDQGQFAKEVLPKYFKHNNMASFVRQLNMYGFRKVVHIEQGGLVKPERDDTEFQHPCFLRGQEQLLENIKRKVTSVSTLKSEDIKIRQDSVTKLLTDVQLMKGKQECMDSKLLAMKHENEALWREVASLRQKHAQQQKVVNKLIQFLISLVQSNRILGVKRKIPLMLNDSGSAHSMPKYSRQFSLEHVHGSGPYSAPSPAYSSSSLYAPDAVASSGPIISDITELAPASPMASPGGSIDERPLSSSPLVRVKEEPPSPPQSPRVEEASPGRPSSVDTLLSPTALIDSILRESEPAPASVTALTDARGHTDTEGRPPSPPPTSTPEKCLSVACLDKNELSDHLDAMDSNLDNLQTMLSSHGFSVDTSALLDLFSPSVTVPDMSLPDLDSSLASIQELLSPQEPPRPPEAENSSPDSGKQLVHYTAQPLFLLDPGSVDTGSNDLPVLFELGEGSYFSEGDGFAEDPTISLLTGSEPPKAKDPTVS
sequence,measurement,setting,value
GTAAAC,binding signal,FEV,"1.17 fold enrichment (6-mer frequency, TF over GST control)"
same,binding signal,ETV5,"1.18 fold enrichment (6-mer frequency, TF over GST control)"
same,binding signal,HSF1,"1.03 fold enrichment (6-mer frequency, TF over GST control)"
same,binding signal,SPIC,"1.23 fold enrichment (6-mer frequency, TF over GST control)"
same,binding signal,ELF4,"1.23 fold enrichment (6-mer frequency, TF over GST control)"
same,binding signal,ELK4,"1.27 fold enrichment (6-mer frequency, TF over GST control)"
same,binding signal,ETV2,"1.15 fold enrichment (6-mer frequency, TF over GST control)"
same,binding signal,ELF3,"1.38 fold enrichment (6-mer frequency, TF over GST control)"
same,binding signal,CRX,"1.07 fold enrichment (6-mer frequency, TF over GST control)"
same,binding signal,ETV1,"1.22 fold enrichment (6-mer frequency, TF over GST control)"
same,binding signal,ERF,"1.27 fold enrichment (6-mer frequency, TF over GST control)"
same,binding signal,ETV3L,"1.18 fold enrichment (6-mer frequency, TF over GST control)"
same,binding signal,ETS2,"1.28 fold enrichment (6-mer frequency, TF over GST control)"
same,binding signal,SPDEF,"1.17 fold enrichment (6-mer frequency, TF over GST control)"
same,binding signal,ETV7,"1.18 fold enrichment (6-mer frequency, TF over GST control)"
same,binding signal,ELF5,"1.22 fold enrichment (6-mer frequency, TF over GST control)"
same,binding signal,ETV3,"1.3 fold enrichment (6-mer frequency, TF over GST control)"
same,binding signal,ETV6,"1.21 fold enrichment (6-mer frequency, TF over GST control)"
